Measured values reported in PubChem BioAssay (EPA / NIEHS).
Inconclusive results are not listed. Calls of active or inactive are those of the source. Rule for the calls: active = hit-call score of the fitted dose curve at least 0.9, where 1 is the maximum; inconclusive = response in the unintended direction; inactive = score below 0.9.

experiment: ACEA_ER_80hr: ACEA Biosciences xCELLigence Real-Time Cell Analysis on Estrogen Receptor Agonism for Proliferation (AID 2282667); settings: T47D proliferation, impedance (xCELLigence), 80 h
Summary of the method: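 T47D human breast cells were seeded on electrode plates, monitored overnight, then exposed continuously to compounds in eight-point 1:4 dilutions from 100 uM (max 0.5% DMSO). Impedance-based growth was read at 80 h, fitted upward relative to DMSO.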

Row | SMILES | outcome | AC50
1 | OC[C@H]1O[C@@H](O[C@H]2[C@H](O)[C@@H](O)[C@H](O)O[C@@H]2CO)[C@H](O)[C@@H](O)[C@H]1O | inactive | 
2 | C=C(C)C(=O)OCCC[Si](OC)(OC)OC | inactive | 
3 | N=C1N=C(N)c2ccccc21 | inactive | 
4 | CC(C)COC(=O)c1ccccc1 | inactive | 
5 | C1COCO1 | inactive | 
6 | C=C1CC[C@H]2O[C@]2(C)CC[C@@H]2[C@@H]1CC2(C)C | inactive | 
7 | CCOC(=O)CC1(C)OCC(C)O1 (configuration not stated) | inactive | 
8 | Cc1cc(N)n(-c2ccccc2)n1 | inactive | 
9 | COc1ccccc1NC(=O)CC(C)=O |  | 10.3 µM (active)
10 | CCCCOCCOC(=O)c1ccccc1C(=O)OCCOCCCC | inactive | 
11 | CC1=CC(C)C(C=O)C(C)C1 (configuration not stated) (tested in a mixture with another compound) | inactive | 
12 | S=c1[nH][nH]c(=S)s1 |  | 2.68 µM (active)
13 | Cc1ccccc1S | inactive | 
14 | CNC(=C[N+](=O)[O-])NCCSCc1ccc(CN(C)C)o1 | inactive | 
15 | c1ccc(Sc2ccccc2)cc1 | inactive | 
16 | c1ccc2c(c1)-c1ccc3ccc4cccc5cc-2c1c3c45 | inactive | 
17 | Cc1ccc(C(C)(C)O)cc1 | inactive | 
18 | Nc1ccc(O)c(N)c1 | inactive | 
19 | Cc1cc(O)c2c(c1)C(=O)c1cc(O)cc(O)c1C2=O |  | 0.493 µM (active)

Row | SMILES | outcome | AC50
20 | CCOCC(C)O (configuration not stated) | inactive | 
21 | C=C1CC/C=C(\C)CC[C@@H]2[C@@H]1CC2(C)C | inactive | 
22 | CCCCN(CCCC)CCCCCCN(CCCC)CCCC | inactive | 
23 | O=c1cc[nH]cc1 | inactive | 
24 | c1ccc2scnc2c1 | inactive | 
25 | CC(CO)(CO)[N+](=O)[O-] | inactive | 
26 | O=C(O)C1=NN(c2ccc(S(=O)(=O)O)cc2)C(=O)C1 | inactive | 
27 | COc1ccc(OC)cc1 | inactive | 
28 | O=c1cc(-c2ccc(O)cc2)oc2cc(O)cc(O)c12 |  | 1.33 µM (active)
29 | Cc1ccncc1 | inactive | 
30 | O=C(O)c1ccc(C(=O)O)c(C(=O)O)c1 | inactive | 
31 | CC(C)C(=O)OCC=Cc1ccccc1 | inactive | 
32 | CC(O)CNCC(C)O (configuration not stated) |  | 13.1 µM (active)
33 | CC(=O)Nc1cc(S(=O)(=O)O)cc2cc(S(=O)(=O)O)c(N=Nc3ccccc3)c(O)c12 | inactive | 
34 | NC(=O)c1c(Cl)cccc1Cl |  | 0.168 µM (active)
35 | CC(=O)CCc1ccc(O)cc1 | inactive | 
36 | CC(C)CCOC(=O)CC(C)C | inactive | 
37 | CC(CO)c1ccccc1 (configuration not stated) | inactive | 
